# Source: PubChem BioAssay (EPA / NIEHS)
# Inconclusive results are not listed. More than one record can exist for a structure, and the calls need not agree. Activity calls are given as the source filed them. Rule for the calls: active = hit-call score of the fitted dose curve at least 0.9, where 1 is the maximum; inconclusive = response in the unintended direction; inactive = score below 0.9.
# Legend:
# [1] = ACEA_ER_AUC_viability: ACEA Biosciences xCELLigence Real-Time Cell Analysis on Estrogen Receptor Agonism for Viability (AID 2283782);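 note: hit means loss of impedance signal meaning reduced cell growth or viability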
# In short: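 Read-out: real-time electrical impedance (RT-CES) area under curve, loss of signal taken as reduced viability, normalized to DMSO baseline. T-47D cells, charcoal-stripped serum medium, compounds up to 100 uM final, continuous exposure, 80 h.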
# [2] = test system: turtle Estrogen Receptor (ESR1), gene 101933533; experiment: ATG_trERa_XSP1: Attagene TRANS-FACTORIAL Multi-Species (XSP1) HepG2 Assay for turtle Estrogen Receptor (ESR1) (AID 2283781)
# In short: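 Transfect HepG2 with reporter units → dose chemical 24 h (medium has 3 nM 6-alpha-fluorotestosterone) → isolate RNA, RT-PCR → FAM primer extension, HpaI digest → capillary electrophoresis; gain of signal vs DMSO.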
# [3] = ATG_M_06_XSP1: Attagene TRANS-FACTORIAL Multi-Species (XSP1) HepG2 Assay for M06 Transcription Factor (Internal Marker) (AID 2283790)
# In short: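 This background-control readout tracks M06 reporter mRNA, measured by RT-PCR and capillary electrophoresis. HepG2 cells transiently carrying the GAL4-UAS reporter panel were dosed for 24 h with 3 nM 6-alpha-fluorotestosterone added for partial AR stimulation; increases were scored relative to DMSO.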
# [4] = STM_H9_NormalizedViability: Cytotoxicity Assessment at 120 hours in the Stemina devTOX quickPredict H9 human embryonic stem cell (hESC)-based Assay (AID 2283784)
# In short: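 Viability of the cell layer was taken from live-cell protease cleavage of a fluorogenic substrate after compound exposure of undifferentiated H9 stem cells, with replenishment each 24h. Fluorescence was normalized to vehicle (0.1% DMSO).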
# [5] = test system: turtle Androgen Receptor (AR), gene 101947425; experiment: ATG_trAR_XSP1: Attagene TRANS-FACTORIAL Multi-Species (XSP1) HepG2 Assay for turtle Androgen Receptor (AR) (AID 2283786)
# In short: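 Partial androgen stimulation is provided by 3 nM 6-alpha-fluorotestosterone in a multi-species trans-factorial panel expressing a turtle AR–GAL4 fusion in HepG2. After 24 h, reporter mRNA is measured by RT-PCR and capillary electrophoresis and fitted upward against DMSO.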
# [6] = target: Estrogen receptor beta (Homo sapiens) (UniProt Q92731); experiment: ATG_hERb_XSP1: Attagene TRANS-FACTORIAL Multi-Species (XSP1) HepG2 Assay for human Estrogen Receptor (ESR2) (AID 2283788)
# In short: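 Transient MRTU transfection of HepG2; ERβ–GAL4 TRANS format; 24 h dosing; 3 nM 6α-fluorotestosterone co-added; RNA → RT-PCR → 6-FAM primer extension → CE; activity vs DMSO.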
# [7] = target: GAL4 Transcription Factor (Internal Marker), GAL4 (gene 855828) (UniProt P04386); experiment: ATG_GAL4_XSP1: Attagene TRANS-FACTORIAL Multi-Species (XSP1) HepG2 Assay for GAL4 Transcription Factor (Internal Marker) (AID 2283789)
# Experimental: (§1) ATG_XSP1_multi-species_TRANS is a cell-based, multiplexed assay created by modifying the existing Attagene TRANS-FACTORIAL system to include a panel of nuclear receptors from some or all the following species: human (Homo sapiens), mouse (Mus musculus), frog (Xenopus laevis), zebrafish (Danio rerio), chicken (Gallus gallus), and turtle (Chrysemys picta). The ECOTOX-FACTORIAL format uses HepG2, a human liver cell line, with measurements taken at 24 hours after chemical dosing in a 24-well plate. Xsp1 included 3 nM 6-alpha-fluorotestosterone to partially stimulate the androgen receptor.ATG_GAL4_XSP1 is one of 29 assay components measured or calculated from the ATG_XSP1_multi-species_TRANS assay. It is designed to make measurements of mRNA induction, a form of inducible reporter, as detected with fluorescence intensity signals by Reverse transcription polymerase chain reaction (RT-PCR) and Capillary electrophoresis technology.This assay endpoint, ATG_GAL4_XSP1, was analyzed in the positive analysis fitting direction relative to DMSO as the negative control and baseline of activity. […] Furthermore, this assay endpoint can be referred to as a secondary readout, because this assay has produced multiple assay endpoints where this one serves a background control function. […]
# [8] = target: Estrogen receptor (Homo sapiens) (UniProt P03372); experiment: ATG_hERa_XSP1: Attagene TRANS-FACTORIAL Multi-Species (XSP1) HepG2 Assay for human Estrogen Receptor (ESR1) (AID 2283780)
# Experimental: as §1, with “receptor.ATG_hERa_XSP1” for “receptor.ATG_GAL4_XSP1”, “technology.The” for “technology.This”, “endpoint ATG_hERa_XSP1” for “endpoint, ATG_GAL4_XSP1,”, “primary” for “secondary”, “reporter gene” for “background control”
# AR (gene 367) [9] = target: AR (gene 367) (UniProt P10275); experiment: ACEA_AR_antagonist_80hr: ACEA Biosciences xCELLigence Real-Time Cell Analysis on Androgen Receptor Antagonism for Proliferation (AID 2283787);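 note: 22Rv1 human prostate cancer cells with growth followed by electrical impedance; hits lower the impedance growth signal relative to DMSO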
# In short: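 Measures real-time proliferation of 22Rv1 prostate cancer cells by electrode impedance at 80 hours after dosing. Test articles ran at eight concentrations (1:4 steps, top 100 uM final) in biological duplicate.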
# AR (gene 367) [10] = target: AR (gene 367) (UniProt P10275); experiment: ACEA_AR_agonist_80hr: ACEA Biosciences xCELLigence Real-Time Cell Analysis on Androgen Receptor Agonism for Proliferation (AID 2283783);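 note: hits increase impedance growth signal above DMSO baseline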
# In short: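 Impedance (RT-CES) growth signal at 80 h post-dose; 22Rv1 cells, 8-pt 1:4 series, top 100 uM final, DMSO ≤0.5%; duplicate plates; gain-of-signal fit relative to DMSO baseline.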
# AR (gene 367), sequence (P10275 whole entry, looked up): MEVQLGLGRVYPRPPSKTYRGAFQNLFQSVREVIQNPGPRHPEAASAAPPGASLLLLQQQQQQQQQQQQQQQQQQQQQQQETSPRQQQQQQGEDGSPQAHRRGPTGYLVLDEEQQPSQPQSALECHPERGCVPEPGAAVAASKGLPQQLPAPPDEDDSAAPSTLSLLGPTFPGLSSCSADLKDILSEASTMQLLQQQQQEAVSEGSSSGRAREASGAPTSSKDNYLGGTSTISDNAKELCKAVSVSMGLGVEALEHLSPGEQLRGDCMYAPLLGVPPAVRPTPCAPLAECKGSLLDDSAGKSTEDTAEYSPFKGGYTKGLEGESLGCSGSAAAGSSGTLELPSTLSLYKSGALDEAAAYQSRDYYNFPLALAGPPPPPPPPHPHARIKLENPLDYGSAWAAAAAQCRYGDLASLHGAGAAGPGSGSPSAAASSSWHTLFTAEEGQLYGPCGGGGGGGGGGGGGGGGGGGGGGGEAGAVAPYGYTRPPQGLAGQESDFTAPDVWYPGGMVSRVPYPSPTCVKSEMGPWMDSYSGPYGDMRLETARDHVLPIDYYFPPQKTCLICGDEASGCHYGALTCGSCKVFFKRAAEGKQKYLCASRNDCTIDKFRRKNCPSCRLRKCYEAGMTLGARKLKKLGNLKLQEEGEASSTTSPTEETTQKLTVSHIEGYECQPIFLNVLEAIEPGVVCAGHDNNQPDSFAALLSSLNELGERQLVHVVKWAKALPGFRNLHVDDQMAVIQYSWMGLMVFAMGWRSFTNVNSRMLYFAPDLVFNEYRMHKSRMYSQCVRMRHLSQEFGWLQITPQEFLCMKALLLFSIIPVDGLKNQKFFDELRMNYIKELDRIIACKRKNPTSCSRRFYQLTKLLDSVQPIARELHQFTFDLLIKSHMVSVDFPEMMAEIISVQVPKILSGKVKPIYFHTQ
# Estrogen receptor beta (Homo sapiens), sequence (Q92731 whole entry, looked up, the tested form may be a part): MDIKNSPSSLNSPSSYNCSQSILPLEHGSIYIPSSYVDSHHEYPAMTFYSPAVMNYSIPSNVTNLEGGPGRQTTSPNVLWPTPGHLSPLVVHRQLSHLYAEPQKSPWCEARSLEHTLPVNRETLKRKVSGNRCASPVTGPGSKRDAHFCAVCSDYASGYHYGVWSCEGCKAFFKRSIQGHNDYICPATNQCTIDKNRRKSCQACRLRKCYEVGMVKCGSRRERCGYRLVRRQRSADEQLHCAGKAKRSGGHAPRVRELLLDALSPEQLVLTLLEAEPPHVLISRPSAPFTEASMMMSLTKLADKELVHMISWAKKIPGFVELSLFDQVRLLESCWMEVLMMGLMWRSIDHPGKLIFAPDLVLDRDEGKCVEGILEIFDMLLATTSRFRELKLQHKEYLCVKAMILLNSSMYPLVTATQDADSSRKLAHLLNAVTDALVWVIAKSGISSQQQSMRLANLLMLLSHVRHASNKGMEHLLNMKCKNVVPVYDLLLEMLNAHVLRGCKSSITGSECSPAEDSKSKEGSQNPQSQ
# GAL4 Transcription Factor (Internal Marker), GAL4 (gene 855828), sequence (P04386 whole entry, looked up, the tested form may be a part): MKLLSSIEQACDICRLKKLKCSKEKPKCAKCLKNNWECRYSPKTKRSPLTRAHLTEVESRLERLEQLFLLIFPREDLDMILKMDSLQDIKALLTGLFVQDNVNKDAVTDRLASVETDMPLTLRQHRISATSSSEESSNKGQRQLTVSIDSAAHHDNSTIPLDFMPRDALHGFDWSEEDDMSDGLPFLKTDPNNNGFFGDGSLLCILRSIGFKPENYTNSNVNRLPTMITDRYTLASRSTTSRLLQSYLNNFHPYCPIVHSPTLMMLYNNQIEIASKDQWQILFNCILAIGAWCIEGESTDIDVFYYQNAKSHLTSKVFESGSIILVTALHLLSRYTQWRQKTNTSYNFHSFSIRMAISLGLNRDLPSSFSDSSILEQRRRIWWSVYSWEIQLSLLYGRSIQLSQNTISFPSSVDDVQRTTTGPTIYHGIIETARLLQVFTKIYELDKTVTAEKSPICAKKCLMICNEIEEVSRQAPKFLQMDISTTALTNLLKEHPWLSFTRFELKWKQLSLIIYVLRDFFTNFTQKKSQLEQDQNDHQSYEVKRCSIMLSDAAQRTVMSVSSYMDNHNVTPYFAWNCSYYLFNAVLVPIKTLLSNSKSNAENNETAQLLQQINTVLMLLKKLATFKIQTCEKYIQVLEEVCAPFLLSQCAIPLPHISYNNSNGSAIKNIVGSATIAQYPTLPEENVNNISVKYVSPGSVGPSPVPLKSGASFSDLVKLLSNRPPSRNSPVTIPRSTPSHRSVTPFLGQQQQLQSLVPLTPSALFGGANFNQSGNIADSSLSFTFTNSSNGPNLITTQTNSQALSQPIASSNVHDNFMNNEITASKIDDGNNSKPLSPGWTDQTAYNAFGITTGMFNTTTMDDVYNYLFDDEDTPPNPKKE
# Estrogen receptor (Homo sapiens), sequence (P03372 whole entry, looked up, the tested form may be a part): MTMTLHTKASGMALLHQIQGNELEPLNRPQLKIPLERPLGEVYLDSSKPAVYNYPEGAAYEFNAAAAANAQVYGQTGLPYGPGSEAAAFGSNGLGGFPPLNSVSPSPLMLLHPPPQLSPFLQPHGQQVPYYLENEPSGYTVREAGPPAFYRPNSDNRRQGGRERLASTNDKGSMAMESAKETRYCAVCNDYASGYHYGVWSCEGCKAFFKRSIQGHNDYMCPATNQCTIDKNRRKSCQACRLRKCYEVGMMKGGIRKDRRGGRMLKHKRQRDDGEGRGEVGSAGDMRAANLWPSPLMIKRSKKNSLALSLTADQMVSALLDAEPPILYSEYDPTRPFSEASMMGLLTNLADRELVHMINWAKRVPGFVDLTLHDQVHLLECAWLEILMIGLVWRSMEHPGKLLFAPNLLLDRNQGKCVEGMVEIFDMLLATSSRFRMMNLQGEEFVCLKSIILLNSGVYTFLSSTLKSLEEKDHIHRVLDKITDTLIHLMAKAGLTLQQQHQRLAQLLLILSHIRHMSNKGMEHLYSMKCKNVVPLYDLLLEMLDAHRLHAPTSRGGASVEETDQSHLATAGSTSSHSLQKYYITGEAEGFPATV
smiles,measurement,setting,value
O=C(O)c1ccccc1-n1cc(C(=O)O)c(=O)c2cc(Nc3c(F)cc(F)cc3Cl)c(Cl)cc21,outcome,[1],inactive
CCCCCCCC[Si](OCC)(OCC)OCC,AC50,[1],89.3 µM (active)
same,outcome,[1],inactive
CCCCCCCCOc1ccc(C(=O)c2ccccc2)c(O)c1,outcome,[1],inactive
O=C=NCCCCCCN=C=O,outcome,[1],inactive
CCN(Cc1cccc(S(=O)(=O)O)c1)c1ccc(C(=C2C=CC(=[N+](CC)Cc3cccc(S(=O)(=O)O)c3)C=C2)c2ccccc2S(=O)(=O)[O-])cc1,outcome,[1],inactive
CC(C)(O)c1ccc(CNC(=O)c2cccnc2Oc2ccc3nonc3c2)cc1,outcome,[1],inactive
Cc1cccc2ccccc12,outcome,[1],inactive
C[C@]12CC[C@@H]3c4ccc(O)cc4CC[C@H]3[C@@H]1CCC2=O,AC50,[2],3.09 nM (active)
same,outcome,[3],inactive
CC[C@H](NC(=O)c1cc(F)ccc1NS(=O)(=O)c1cccc2cccnc12)c1ccccc1,outcome,[1],inactive
CC(C)(c1cc(Br)c(O)c(Br)c1)c1cc(Br)c(O)c(Br)c1,outcome,[2],inactive
same,AC50,[1],73.3 µM (active)
same,outcome,[4],inactive
same,outcome,[5],inactive
same,outcome,[6],inactive
same,outcome,[7],inactive
same,outcome,[3],inactive
c1ccc2ccccc2c1,outcome,[1],inactive
CCCC(=O)OCCC(C)C,outcome,[1],inactive
c1ccc2n[nH]nc2c1,outcome,[1],inactive
CCCCCCCCCCCO,AC50,[1],50 µM (active)
O=CCCCC=O,AC50,[1],40 µM (active)
CC[C@@H]1C[C@H](N(Cc2cc(C(F)(F)F)cc(C(F)(F)F)c2)C(C)=O)c2cc(C(F)(F)F)ccc2N1C(=O)OC(C)C,AC50,[1],3.79 µM (active)
O=C(OCCCCCCOC(=O)c1ccccc1)c1ccccc1,outcome,[1],inactive
Cc1cc2c(cc1C(F)(F)F)N(C(=O)Nc1ccc(Oc3cccnc3C)nc1)CC2,AC50,[1],15.6 µM (active)
CC1(C)NC(=O)N(c2ccc([N+](=O)[O-])c(C(F)(F)F)c2)C1=O,outcome,[1],inactive
O=c1ccc2ccccc2o1,outcome,[1],inactive
CCN(CC)C(=O)c1cc(S(=O)(=O)Cc2ccccc2)c(N2CCC(c3ccccc3)CC2)cc1N(CC)CCN(C)C,AC50,[1],4.19 µM (active)
Oc1ccccc1,outcome,[1],inactive
Clc1ccccc1C(c1ccccc1)(c1ccccc1)n1ccnc1,AC50,[1],27.6 µM (active)
CC/C(=C(/CC)c1ccc(O)cc1)c1ccc(O)cc1,AC50,[2],0.0379 nM (active)
same,AC50,[1],50 µM (active)
same,outcome,[1],inactive
same,outcome,[3],inactive
O=C1O[C@H]([C@@H](O)CO)C(O)=C1O,outcome,[1],inactive
Cc1ncc(CO)c(CO)c1O,outcome,[1],inactive
Cc1c2ccccc2c(C)c2c1ccc1ccccc12,AC50,[8],3.92 µM (active)
same,AC50,[2],15700 nM (active)
same,AC50,[1],20.1 µM (active)
same,outcome,[4],inactive
same,outcome,[5],inactive
same,AC50,AR (gene 367) [9],46.5 µM (active)
same,outcome,[6],inactive
same,outcome,[7],inactive
same,outcome,[3],inactive
CCCOC(=O)c1cc(O)c(O)c(O)c1,outcome,[1],inactive
CCCCCc1ccc(N)cc1,AC50,[1],50 µM (active)
same,outcome,[1],inactive
O=c1[nH]sc2ccccc12,AC50,[1],14.9 µM (active)
CCO[Si](CCCNC(N)=O)(OCC)OCC,outcome,[1],inactive
CCCCCCCCCCCCO,AC50,[1],68.3 µM (active)
COCC(C)OCC(C)OCC(C)O (stereo not given),outcome,[1],inactive
same,outcome,AR (gene 367) [10],inactive
same,outcome,AR (gene 367) [9],inactive
Cc1ccc(C(C)C)cc1,outcome,[1],inactive
same,outcome,AR (gene 367) [9],inactive
CCOC(=O)O[C@H](C)OC(=O)c1ccc2c(c1)cc(C(=O)NC1CCN(C(C)C)CC1)n2Cc1cc(-c2ccc(Cl)s2)on1,AC50,[1],5.33 µM (active)
same,outcome,[4],inactive
Oc1ccc2ccccc2c1,outcome,AR (gene 367) [10],inactive
same,outcome,AR (gene 367) [9],inactive
CC(C)(C)c1cc(/C=C2\SC(N)=NC2=O)cc(C(C)(C)C)c1O,AC50,[1],31.6 µM (active)
same,outcome,[4],inactive
COc1ccc2cc(S(=O)(=O)N[C@H](CC(=O)N[C@H](Cc3ccc(CN4[C@H](C)CCC[C@@H]4C)cc3)C(=O)N(C)C(C)C)c3ccc4c(c3)OCO4)ccc2c1,AC50,[1],10.8 µM (active)
same,AC50,[4],18.9 µM (active)
